Results as given in ChEMBL document CHEMBL3988442, “University of Dundee, Small-Polar-MMV Screening Library” (2021).
Out of some 48,000 compounds screened, about 13,000 (27%) showed an effect of 50% or more. The list shows a part of the results.

The compounds below were run on Wolbachia pipientis (assay: Anti-Wolbachia Cell-Based Screen). Conditions: 5 µM.
Assay type: functional
Design: scale not given: in the data most compounds retested in dose-response had high values

Compound | Percent Effect [%]
CCn1ccc(C(=O)N(C)Cc2cnn(-c3cccc(OC)c3)c2)n1 | -12.09
CC(C)(C)NC(=O)NCc1cnn2ccccc12 | -7.455
CC(C#N)CNC(=O)Nc1ccc(-c2ccc[nH]2)cc1 (stereo unspecified) | -13.54
Cc1ccc(C#N)c(N2CCC(c3nccn3CCN(C)C)CC2)n1 | -3.51
COc1ccc(CNC(=O)c2nn(C)c3c2CS(=O)(=O)CC3)cc1OC | -2.523
Cc1cccc(NS(=O)(=O)c2ccc(C#N)nc2)c1C#N | -1.647
Cc1[nH]c(=O)[nH]c(=O)c1CN1CCCC(CCc2ccccc2)C1 (stereo unspecified) | -19.89
CNc1cc(N2CCCC2CNCc2ccccn2)ncn1 (stereo unspecified) | -5.969
O=C(O)c1ccc(F)c(S(=O)(=O)Nc2ccc(-n3cccn3)c(Cl)c2)c1 | -11.53
COc1cccc(-n2c(SCC(=O)O)nnc2-c2cn[nH]c2)c1 | 1.781
CC(C)(C#N)CCCS(=O)(=O)c1nccn1-c1cccc(F)c1 | -8.679
CN(C)CCCN(C)c1nccc(N2CCN[C@H]3CS(=O)(=O)C[C@H]32)n1 | -10.75
CS(=O)(=O)N1C[C@@H](C(=O)Nc2cnccn2)C[C@H]2OCC[C@H]21 | -10.64
CC1CN(c2ccc(CNC(=O)NCCn3ccnc3)cn2)CCO1 (stereo unspecified) | -7.777
CNC(=O)C1CN(C(=O)c2cccs2)CCN(S(C)(=O)=O)C1 (stereo unspecified) | 103.3
Cc1nc(CN2CCCC(Nc3ncnc4ccccc34)C2)no1 (stereo unspecified) | -16.22
Cc1cc(C[C@@H]2COC[C@@H]2NC(=O)CNC(=O)N(C)C)on1 | -9.814
Clc1ccc(CN2CCCC(Cn3cncn3)C2)c2ncccc12 (stereo unspecified) | -4.031
O=C(NCc1ccc(Br)cc1)NCC1CCOC1 (stereo unspecified) | -13.61
Cc1noc(C2CCCN(CC(=O)N3CCc4ccccc4C3)C2)n1 (stereo unspecified) | 4.147
O=C(c1ccco1)N1CCC2(CC1)C(=O)NCCN2CC1CC1 | 0.967
CCOCc1nc(-c2ccc(F)cc2Cl)n(C)n1 | 104.7

Compound | Percent Effect [%]
COc1cc2[nH]c(=O)c(CN3CCC[C@H]3CO)cc2c(OC)c1OC | 3.209
CCc1nc(C2CCCN2C(=O)c2ccc(=O)n(CC)n2)no1 (stereo unspecified) | -10.47
CC(C)Oc1cccc(CN(C)C(=O)Cc2ccon2)c1 | 7.051
Cc1nn(-c2ccccc2)c(C)c1-c1ccnc(N2CCCNCC2)n1 | 14.93
CNC(=O)C1CN(c2ccc(F)cc2)CCN1.Cl (stereo unspecified) | 158.3
CCc1nc(C(=O)N2CCN(C)CC2C)nn1-c1ccccc1Cl (stereo unspecified) | 4.953
Cc1cc(C)n(CC2CN(CC(=O)Nc3ccncc3)CCO2)n1 (stereo unspecified) | 89.28
CCN(CC)CC(=O)NCc1cccnc1-n1cnc2ccccc21 | -2.03
COc1ccc(CNC2CCc3ncnn3C2)cc1OCCCC#N (stereo unspecified) | 100.9
CCN1CCN(C)C(=O)C12CCN(Cc1cccc(C)c1)CC2.O=C(O)C(F)(F)F | -18
COC1CCN(C(=O)c2csc(-c3ccccc3F)n2)CC1 | 15.42
COCCN(C)c1nc(-c2ccncc2)nc2c1CCN(C(C)=O)C2 | 5.956
CC(C)N1CCN(C(=O)c2ccccc2NCc2cccnc2)CC1 | 80.75
CC(C)NC(=O)Nc1ccc(CS(C)(=O)=O)cc1 | 125.1
CC1CCN(S(=O)(=O)N2Cc3ccccc3C[C@H]2C(N)=O)CC1 | 91.1
CNc1cccc(C2CCCN(C(=O)c3cncs3)C2)n1 (stereo unspecified) | 121.7
CC(C)n1cc(C(=O)NC2CCS(=O)(=O)C2)c2ccccc2c1=O (stereo unspecified) | 104.9
O=C(O)C1(Oc2ccc3ccccc3c2)CCN(c2ccncc2)CC1 | -19.78
CN1CCOC(CN(C(=O)CCc2cnn(C)c2)c2nccs2)C1 (stereo unspecified) | 107
Cc1nc(-c2ccccc2)c(C(=O)N2CCC3(CC(=O)NC3=O)C2)s1 (stereo unspecified) | -0.3979
C1CN(c2nc(C3CC3)ns2)CCS1 | 2.674
COCc1cnc2n1CCN(C1CCC1)C2C.O=C(O)C(F)(F)F (stereo unspecified) | 11.12

Compound | Percent Effect [%]
Cc1oc(-c2ccco2)nc1CN1CCc2cncnc2C1 | 88.65
CC(C)N(CC(N)=O)Cc1c(Cl)ccc2cccnc12 | 35.48
Cc1cnn(CC(C)NCc2csc(-c3cnn(C)c3)n2)c1 (stereo unspecified) | 15.88
CN(C)S(=O)(=O)N1CCC2(COCc3cnc(-c4cccnc4)nc32)C1 (stereo unspecified) | 117.1
Cc1cc(-c2ccnn2C)nc(C2CCCN(S(C)(=O)=O)C2)n1 (stereo unspecified) | 122.2
COc1cccc(CN(C)C(=O)CCC(=O)c2ccccc2)c1OC | -10.25
COC(=O)CNC(=O)CSCc1nc(O)c2c(C)c(C)sc2n1 | 7.048
Cc1ccccc1-n1cnc(Cl)c1C(=O)O | 65.1
COC(=O)N1CC(C)=C(C)CN1C(=O)Nc1ccc(Cl)cc1 | 87.33
CCOCCC(=O)N(C)Cc1noc(C(C)C)n1 | -6.768
COC(=O)CC(c1ccccc1)c1oc(C)cc(=O)c1O (stereo unspecified) | 9.59
COCCN(C)C[C@H]1C[C@H](CO)CN(C(=O)c2ccn(C)c(=O)c2)C1 | 59.73
CCNc1cc2c(nn1)CCN(C(=O)Cc1c(C)nn(C)c1C)C2 | 126.1
CCc1nc(CN(C)CC2CCN(CC(C)O)CC2)no1 (stereo unspecified) | -10.69
O=C(O)C(F)(F)F.O=C1[C@@H]2CN(C3CCOCC3)C[C@H]2CCN1CC1CC1 | -15.82
CC(=O)NC(C)C1=CCCN(Cc2ccc(C(=O)O)cc2)C1 (stereo unspecified) | -17.16
O=S(=O)(Cc1ccccc1Cl)NCCCN1CCCC1 | -15.99
CCOc1ccc(N(C)Cc2nnc(C3CC3)o2)cc1 | -1.111
CC(C)c1ccc(CN2CCC3(CCCN(c4nncs4)C3)C2)cc1.O=C(O)C(F)(F)F (stereo unspecified) | 37.55
CN(C)c1cnnc(N2CCN(C(=O)CCC3CCCCC3)CC2)c1 | 3.23
COc1cccc(NC(=O)CNc2ccc(C(=O)N(C)C)c(Cl)c2)c1 | 14.49
COc1ccc(F)cc1C(=O)N1CCC2(CCC(=O)N(C(C)C)C2)CC1 | -13.7

Compound | Percent Effect [%]
Cc1ccc(-c2ccnc(N(C)CC3CCCN3C)n2)c(C)n1 (stereo unspecified) | 123
CN1CCN(Cc2cccnc2)C2(CCN(Cc3ccccn3)C2)C1=O.O=C(O)C(F)(F)F.O=C(O)C(F)(F)F.O=C(O)C(F)(F)F (stereo unspecified) | 9.415
COCc1noc(Cn2c(C)cc(C(F)(F)F)cc2=O)n1 | 123.4
COc1cc(CCC(=O)N2CCC(c3cc4nccnc4[nH]3)CC2)on1 | 109.8
O=C(NCc1nnc2ccccn12)N1CCOC(c2ccsc2)C1 (stereo unspecified) | -11.65
O=C(CCCOc1ccccc1)N1CCCC1Cn1cccn1 (stereo unspecified) | 116.1
CC(O)CN1CCN(C(=O)CN(C)c2ccc(Cl)cn2)CC1 (stereo unspecified) | -12.66
COc1cccc(NC(=O)CN(C(C)C)C2CC2)c1 | 1.237
COc1ccc2c(c1)CCCN2C(=O)CN1CCOC(CN(C)C)C1 (stereo unspecified) | 3.019
Cc1cc(CN(C)C(=O)NC(C)Cc2ccco2)no1 (stereo unspecified) | 4.671
CCNc1cc2c(nn1)CCN(C(=O)c1ccc(-n3cccn3)nc1)C2 | 97.41
CC(=O)N1CCN(c2ccccc2CNc2ccc3[nH]ncc3c2)CC1 | -1.242
CCCN1CC2(CCN(c3ccc(C(C)=O)cn3)CC2)CC1C(=O)O (stereo unspecified) | 10.16
Cc1ccc(C2CCCN(C(=O)c3cnn(C)c3)C2)nc1 (stereo unspecified) | 105.1
COCC1CN(Cc2csc(C)n2)Cc2nccn2C1.O=C(O)C(F)(F)F (stereo unspecified) | -4.637
CCCS(=O)(=O)N1CCC2(CCC(=O)N(CCc3cccnc3)C2)CC1 | -2.035
CCc1cc(NC2CCN(Cc3ccccc3F)CC2)n2nccc2n1 | 21.54
COc1ccccc1C(NC(=O)C1CCCC1)c1noc(C)n1 (stereo unspecified) | -4.234
CC(NC(=O)CCC(=O)c1cccs1)c1nnc2n1CCCCC2 (stereo unspecified) | -1.581
CN(C)C(C(=O)NCCn1cccc1)c1cccc(F)c1 (stereo unspecified) | 1.101
O=S1(=O)CCC(n2cc(CNCC3(c4ccccc4)CC3)cn2)C1 (stereo unspecified) | 4.552
CCc1ccc(C2CCCCCN2C(=O)CNC(=O)C2CC2)o1 (stereo unspecified) | -5.222

Compound | Percent Effect [%]
Cc1nn(C)c(C)c1CN(Cc1cccn1-c1ccccn1)C(C)C | -9.247
Cc1ccc(CNC(=O)N2CCN(Cc3ccsc3)CC2)n1C | 2.843
CCC(C)(NCC(=O)Nc1ccccc1)c1nc(C)cs1 (stereo unspecified) | -1.246
O=c1[nH]nc2c(S(=O)(=O)N3CCOCC3)cccn12 | 153.4
CCN(CC)Cc1ccccc1NC(=O)N(C)Cc1ccccc1O | -1.773
CN(Cc1cc(C2CC2)on1)C(=O)CN1C(=O)OC(C)(C)C1=O | -4.246
COc1ccc(NC(=O)CSc2nc(C)cc(C)n2)cn1 | 9.531
Cc1cc(NC(=O)N(CC2CCOC2)C2CC2)no1 (stereo unspecified) | -8.865
COCCOCC(=O)N1CCC(c2ccccc2F)C1 (stereo unspecified) | 5.027
O=C(CCC1CCN(C(=O)c2cc[nH]c2)CC1)NCc1cccc(Cl)c1 | 14.78
Cc1oc(C(=O)O)cc1S(=O)(=O)Nc1cccc(-c2nccs2)c1 | 2.887
CCCn1cc(NC(=O)Nc2ccc(F)c(C(=O)NC)c2)cn1 | 109.9
CCN(C)CC1CCN(C(=O)Nc2ccc(-c3cc[nH]n3)cc2)C1 (stereo unspecified) | 2.001
O=C(NCC1CC1)C1CN(C(=O)c2cccs2)CC12CCOCC2 (stereo unspecified) | -5.71
COc1ccc(Cl)cc1C(=O)N(C)Cc1cc(C)on1 | -1.731
O=C(CN1CCCC(CO)C1)NCCOc1cccc(Cl)c1 (stereo unspecified) | 0.8563
O=S(=O)(Cc1nc(C2CC2)no1)c1cc(F)ccc1F | -10.78
CN1C[C@@H](C(=O)NC2CC2)[C@@]2(COc3ccc(F)cc3C2=O)C1 | 74.8
